From PubChem BioAssay
HT1080 IDH1KD tx = qHTS for induction of synthetic lethality in tumor cells producing 2HG: qHTS for the HT-1080-IDH1KD cell line | HT-1080 IDH1 knockdown viability, ATP luminescence, 48 h | AID 686971, 2013 | Potency, µM (top dose mostly 46.1 µM), inactives show top-dose activity, negative = toxicity, actives largely listed as cytotoxic | 360,000 compounds, 2% hits;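 also: potency is read from the fitted curve at half-maximal effect; 0% = DMSO wells and -100% = cell-free medium wells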
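Knockdown cells (IDH1KD HT-1080) received compounds 2 h after plating at 750 cells/well and were kept 48 h at 37 °C in 5% FBS RPMI. A CellTiter-Glo luminescence read gave % activity for curve fitting.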
12-LOX inh = Primary qHTS assay for inhibitors of human arachidonate 12S-lipoxygenase (ALOX12): Round 2; Polyunsaturated fatty acid lipoxygenase ALOX12 (Homo sapiens), P18054; purified 12hLO, xylenol orange hydroperoxide absorbance; Potency, µM (series often up to 108 µM), without a hit: at the top dose activity change, negative = inhibition, actives largely listed as inhibitors; 580,000 compounds, 1.1% hits; AID 1671190, 2021; also: potency is read from the fitted curve at half-maximal effect
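Purified human 12hLO (150 nM final) in 25 mM Hepes, 0.01% Triton X-100, pH 7.0 was preincubated 15 min at room temperature with compound. Then 40 uM arachidonic acid was added, 30 min. Hydroperoxide was read by Fe-XO absorbance ratio 573/405 nm.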
HT1080NT lethal = qHTS for induction of synthetic lethality in tumor cells producing 2HG: qHTS for the HT-1080-NT fibrosarcoma cell line. HT-1080-NT fibrosarcoma viability, CellTiter-Glo ATP luminescence, 48 h. Potency, µM (highest dose often 46.1 µM), for the others: at the top dose activity, negative = less viability, usual class: cytotoxic. 360,000 compounds, 1.6% hits;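 also: NT is the 2HG producing partner of a matched IDH1 knockdown line; potency is read from the fitted curve at half-maximal effect; 0% = DMSO-treated cells and -100% = media-only wells without cells; nearly all actives have a fitted effect of over 55% in size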
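Read-out is CellTiter-Glo luminescence after 10 minutes at room temperature, following 48 hours' compound treatment of HT-1080-NT cells (750 cells/well, RPMI, 5% FBS, 37 degrees C).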
DT40 TDP1 CPT = qHTS for Inhibitors of human tyrosyl-DNA phosphodiesterase 1 (TDP1): qHTS in cells in presence of CPT. chicken DT40 Tdp1-/-;hTDP1 cells + 20 nM CPT, ATP luminescence, 48 h. Potency, µM (highest dose often 46.2 µM), for the others: top-dose activity change, negative = growth inhibition, hits mostly inhibitors. 420,000 compounds, 12% hits. AID 686979, 2013; also: potency is read from the fitted curve at half-maximal effect; nearly all actives have a fitted effect of over 55% in size
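Chicken DT40 Tdp1-/- cells stably complemented with human TDP1 were seeded at 400 cells/well in medium containing 20 nM camptothecin, exposed to pin-transferred compounds, and grown at 37 °C for at least 48 hr. Viability was read as ATP luminescence.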
TDP1 cell noCPT = qHTS for Inhibitors of human tyrosyl-DNA phosphodiesterase 1 (TDP1): qHTS in cells in absence of CPT; DT40 Tdp1-/- hTDP1 cells, no CPT, ATP luminescence, 48 h; 420,000 compounds, 15% hits; Potency, µM (titrated, usually from 46.2 µM), without a hit: at the highest dose activity change, negative = growth inhibition, most hits filed as inhibitors; AID 686978, 2013; also: potency is read from the fitted curve at half-maximal effect; nearly all actives have a fitted effect of over 55% in size
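DT40 Tdp1-/-;hTDP1 cells, no CPT (DMSO vehicle only), 400 cells/well; compounds pin-transferred; ≥48 hr, 37 °C; CellTiter-Glo 30 min RT dark, luminescence read.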
IL1B secr inh = qHTS for Inhibitors of Inflammasome Signaling: IL-1-beta AlphaLISA Primary Screen; THP-1 LPS/ATP IL-1B secretion, AlphaLISA, 16 h; stronger effect = lower value; activity change, % at 57.5 µM; 360,000 compounds, 4.7% hits; AID 743279, 2014; in the data active = activity change below about -50%; inconclusive = mostly about -30% to -49%
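Secreted IL-1B measured by AlphaLISA bead assay after 16 h compound exposure of THP-1 cells; compounds (final up to 57.5 uM) added 1 h before LPS (250 ng/mL) and ATP (1.25 mM) stimulation; lower signal means less secretion.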
* = called active by the depositor; [ ] = dose if it differs, or a comment. The full list was thinned out, with hits kept by preference. Unless noted, calls follow the shape of the dose curve; as a rule, active = well fitted curve in the direction sought with a large enough effect; inconclusive = small, poorly fitted or top-dose-only effect, or another doubt; inactive = no such curve, though single readings can be large; an effect the other way counts as inactive or inconclusive. Unless noted, % is scaled to controls: 0 for no effect and ±100 for the full control effect.

What do the screens show for `Cc1ccccc1Cc1nc(-c2nnn3c2COC(c2ccc(Cl)cc2)C3)no1` (centres undefined)?
12-LOX inh: 23.4%

What do the screens show for `CCN1CCCC1CNCC1CCCCC1` (centres undefined)?
12-LOX inh: -7.1%

How did CCCc1nc2ccccc2n1CC(O)COc1ccc(C(=O)OC)cc1 (centres undefined) do in these assays?
12-LOX inh: 1.1%; DT40 TDP1 CPT: 11.6µM*; TDP1 cell noCPT: 20.6µM*

Results for CCCCn1c(=O)n(CC(=O)NCc2ccc(C)cc2)c(=O)c2c1ncn2Cc1ccco1 ?
12-LOX inh: -12.3%

How did COc1ccc(-c2cc3nc(C)c(C)c(N4CCN(C(=O)c5ccoc5)CC4)n3n2)cc1 do in these assays?
HT1080 IDH1KD tx: -5.5%; 12-LOX inh: inconclusive; HT1080NT lethal: -9.5%; DT40 TDP1 CPT: inconclusive; TDP1 cell noCPT: 18.4µM*; IL1B secr inh: 1.7

What do the screens show for `O=C(c1ccccc1Oc1ccc(C(F)(F)F)cc1[N+](=O)[O-])N1CCOCC1`?
HT1080 IDH1KD tx: 2.9%; 12-LOX inh: 4.5%; HT1080NT lethal: 3.0%; DT40 TDP1 CPT: -4.6%; TDP1 cell noCPT: 16.2%; IL1B secr inh: 8.7

What do the screens show for `Brc1ccc(-c2ccc(-c3nnc(-c4ccco4)o3)o2)cc1`?
12-LOX inh: 14.1µM*

Results for C(=C\c1ccccc1)/C=N/Nc1nc2ccccc2[nH]1 ?
HT1080 IDH1KD tx: inconclusive; 12-LOX inh: inconclusive; HT1080NT lethal: inconclusive; DT40 TDP1 CPT: 7.31µM*; TDP1 cell noCPT: 7.31µM*; IL1B secr inh: 54.2

What do the screens show for `CCOC(=O)c1c(C)n(C)c2cc(Br)c(C)cc12`?
HT1080 IDH1KD tx: 7.7%; 12-LOX inh: 16.9%; HT1080NT lethal: 11.5%; DT40 TDP1 CPT: -6.7%; TDP1 cell noCPT: -12.5%; IL1B secr inh: 0.0

How did CN(C)CCNC(=O)c1csc(Nc2cccc3ccccc23)n1 do in these assays?
HT1080 IDH1KD tx: inconclusive; 12-LOX inh: 11.0%; HT1080NT lethal: inconclusive; DT40 TDP1 CPT: -50.4%; TDP1 cell noCPT: inconclusive; IL1B secr inh: -60.7*

What do the screens show for `O=C(CCNc1ccc(Cl)cc1)c1cccs1`?
HT1080 IDH1KD tx: -5.8%; 12-LOX inh: -10.1%; HT1080NT lethal: -0.4%; DT40 TDP1 CPT: 25.9µM*; TDP1 cell noCPT: 14.6µM*; IL1B secr inh: inconclusive

How did CC(=O)c1cccc(-c2ccnc3c2CC(C(=O)Nc2ccc(Cl)c(C(F)(F)F)c2)O3)c1 (centres undefined) do in these assays?
HT1080 IDH1KD tx: inconclusive; 12-LOX inh: inconclusive; HT1080NT lethal: -19.9%; DT40 TDP1 CPT: 20.6µM*; TDP1 cell noCPT: inconclusive; IL1B secr inh: 93.9

How did COc1ccc(-c2cc(C(=O)NCC(c3ccco3)N(C)C)c3ccccc3n2)cc1OC (centres undefined) do in these assays?
HT1080 IDH1KD tx: 9.2%; 12-LOX inh: inconclusive; HT1080NT lethal: -5.0%; DT40 TDP1 CPT: 23.1µM*; TDP1 cell noCPT: 14.6µM*; IL1B secr inh: -23.3

How did CC(C)CC(CNC(=O)Cc1n[nH]c(=O)c2ccccc12)N1CCOCC1 (centres undefined) do in these assays?
12-LOX inh: 2.9%

Results for CCc1ccc(NC(=O)C2=CC(c3ccc(OC)c(OC)c3)=NS(=O)(=O)N2C)cc1 ?
HT1080 IDH1KD tx: -17.3%; 12-LOX inh: 20.3%; HT1080NT lethal: inconclusive; DT40 TDP1 CPT: 11.6µM*; TDP1 cell noCPT: 18.4µM*; IL1B secr inh: -13.3
